Data on 26 compounds can be found in PubChem BioAssay (Tox21).

SMILES strings stand for the structures. Unmarked numbers belong to inactive results. Inconclusive results are not listed. Activity calls are given as the source filed them. Unless noted, calls follow the shape of the dose curve; as a rule, active = well fitted curve in the direction sought with a large enough effect in the repeat runs; inconclusive = weak or mixed curves; inactive = no such curve, though single readings can be large; an effect the other way counts as inactive or inconclusive.

Assay [1] in a line: qHTS assay to identify small molecule agonists of the hypoxia (HIF-1) signaling pathway - cell viability counter screen (AID 1224844; calls by dose curve; also: nearly all actives have a fitted effect of over 50% in size; also: potency is read from the fitted curve at half-maximal effect). Put shortly:
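In this counter screen, HRE-bla ME-180 cell viability after 17 hrs of compound exposure at 37C was read by CellTiter-Glo luminescence, multiplexed with the beta-lactamase reporter measurement.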

Assay [2] is described as follows: qHTS assay to identify small molecule agonists of the hypoxia (HIF-1) signaling pathway (AID 1224846; active = well fitted activation curve with a large enough effect in the signal ratio in the repeat runs, not every such curve was filed as active; the % refers to the signal ratio; also: potency is read from the fitted curve at half-maximal effect). Put shortly:
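ME-180 HRE-bla reporter cells; compounds in DMSO, 17 h at 37C; read-out beta-lactamase via CCF4-AM FRET.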
(Quantitative high-throughput screening tests each substance at several concentrations.)

A short description of assay [3]: qHTS assay to identify small molecule agonists of H2AX - cell viability counter screen (AID 1224847; calls by dose curve; also: nearly all actives have a fitted effect of over 30% in size; also: potency is read from the fitted curve at half-maximal effect; as to activity change, negative = cytotoxicity: top concentration of the series differs between compounds). Put shortly: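 Cells plated first: CHO-K1, 1000 per well in 10% FBS medium, incubated overnight at 37C. Then 15-point compound titration added (final DMSO 0.76%) for 3 hr. Finally CellTiter-Glo added and luminescence read.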
A short description of assay [4]: qHTS assay to identify small molecule antagonists of the estrogen related receptor (ERR) signaling pathway from Tox21 library (AID 1224848). Also: nearly all actives have a fitted effect of over 50% in size. Also: potency is read from the fitted curve at half-maximal effect. Put shortly: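 Compounds dissolved in DMSO are pin-transferred onto ERR reporter cells (2,000 per well) that have settled for 6 h at 37 C. Plates then incubate 18 h at 37 C before ONE-Glo luciferase reagent and a luminescence read 30 min later.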

Assay [5] is described as follows: qHTS assay to identify small molecule agonists of the estrogen related receptor (ERR) signaling pathway from Tox21 library (AID 1224849; calls by dose curve; also: nearly all actives have a fitted effect of over 15% in size). The note with it: ERR reporter cell line, ONE-Glo luciferase, 18 h; at 92.4 µM (top of the series) unless noted. Put shortly:
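Luciferase activity in ERR pathway reporter cells served as the agonist readout; exposure lasted 18 h at 37 C, with ONE-Glo detection after 30 min at room temperature.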

Assay [6] in a line: qHTS RealTime-Glo MT Cell Viability Assay in HepG2 cells - 24 hour (AID 1224867). Also: nearly all actives have a fitted effect of over 50% in size. Put shortly:
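HepG2 cells (600/well) were dispensed with RealTime-Glo reagents, incubated 5 h at 37 °C, then treated with compounds in DMSO for up to 40 h. Nonlytic NanoLuc luminescence reflecting viable cells was read at each stated time point.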

Assay [7] in a line: qHTS RealTime-Glo MT Cell Viability Assay in HEK293 cells - 32 hour (AID 1224868). Also: nearly all actives have a fitted effect of over 50% in size. Also: potency is read from the fitted curve at half-maximal effect. As to activity change, negative = cytotoxic: top concentration of the series differs between compounds. Put shortly:
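HEK293 cells seeded with NanoLuc/prosubstrate reagent, rested 5 h at 37 C, then dosed and kept at 37 C up to 40 h. Nonlytic real-time luminescence from viable cells read at 0, 8, 16, 24, 32 and 40 h.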

Assay [8] in a line: A CellTox Green Cytotoxicity Assay to monitor cytotoxicity in HEK293 cells - 0 hour (AID 1224869). Also: nearly all actives have a fitted effect of over 50% in size. Put shortly:
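Real-time, in one plate: 600 HEK293 cells/well with dead-cell DNA dye, pinned compound after 5 h, 37 C incubation over 40 h; viable cells give no appreciable fluorescence.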

Assay [9] is described as follows: qHTS RealTime-Glo MT Cell Viability Assay in HepG2 cells - 40 hour (AID 1224870). Also: nearly all actives have a fitted effect of over 50% in size. Also: potency is read from the fitted curve at half-maximal effect. Put shortly: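 HepG2 cells (600/well) mixed with RealTime-Glo MT reagent, settled 5 h at 37 C/5% CO2 before compound addition. Nonlytic NanoLuc luminescence from viable-cell prosubstrate reduction read repeatedly during 40 h treatment at 37 C.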
The nature of assay [10]: qHTS assay to identify small molecule agonists of H2AX (AID 1224845; active = well fitted activation curve with a large enough effect in the signal ratio in the repeat runs, not every such curve was filed as active; the % refers to the signal ratio). Put shortly:
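Wild-type CHO-K1 cells, plated overnight, exposed 3hr at 37C to 15 concentrations (0.76% DMSO final). Lysed, then HTRF anti-pH2AX (S139) cryptate and anti-H2AX-d2 antibodies, 24 hr room temperature; 665/620 nm emission read.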
% is scaled to controls: 0 for no effect and ±100 for the full control effect.

Consider `COC(C)OC`, for which the Potency entry in assay [1], in [2], in assay [3], in [4], in assay [6] and in assay [7] was “inactive” in each case. In addition, the Potency result in assay [8] and in [9] was “inactive” in each case. Further, the activity change, positive = activation in assay [5] was -2.66%.

In the case of `CN1Cc2cc(C(=O)N3CCC(C4CCNCC4)CC3)ccc2NC(CC(=O)O)C1=O` (configuration not stated), the Potency entry in [1], in assay [2], in assay [3], in assay [6], in assay [7] and in [8] was “inactive” in each case. Moreover, the Potency entry in [9] is “inactive”. In addition, in [5], the activity change, positive = activation is 1.47% [at 42.5 µM].

As for `CN1CCN(C(c2ccccc2)c2ccccc2)CC1`, the Potency entry in assay [1], in assay [10], in [6], in assay [7], in assay [8] and in assay [9] was “inactive” each time.

Consider `COc1cccc(N(C)C(=S)Oc2ccc3c(c2)CCCC3)n1`, for which the Potency entry in assay [1], in [10], in assay [6], in [7], in assay [8] and in assay [9] was “inactive” in each case.

Regarding `O=C(c1ccc(F)cc1)C1CCN(CCn2c(=S)[nH]c3ccccc3c2=O)CC1`, the Potency is 21.3 µM (active) in [1], 49.2 µM (active) in assay [3] and 5.35 µM (active) in assay [7]. The Potency entry in [2], in assay [8] and in [9] was “inactive” in each case. For the same compound, in assay [5], the activity change, positive = activation is -56.8% [at 42.5 µM].

With `Cc1oc2c(NC(=O)c3c(Cl)cccc3Cl)cccc2c1C(C)(C)O`, the Potency result in [1], in assay [6] and in [8] was “inactive” each time. Also, the Potency in [2] is 17.4 µM (active); in assay [4], 30.6 µM (active). For the same compound, the activity change, positive = activation in assay [5] was -55.8%.

Turning to `Clc1ccc2c(c1)CCc1cccnc1C2=C1CCNCC1`, the Potency result in [1], in assay [2], in assay [3] and in [8] was “inactive” in each case. In addition, the Potency in assay [9] is 23.9 µM (active).

`Brc1c2ccccc2c(Br)c2ccccc12`: the values for the activity change, negative = cytotoxicity in [1], in [3] and in assay [6] were -13.7% [at 6.97 µM], 5.06% [at 14 µM] and 2.73% [at 6.97 µM], respectively. For the same compound, in assay [5], the activity change, positive = activation is 2.61% [at 8.39 µM]. The activity change, negative = cytotoxic is 4.29% [at 6.97 µM] in [7] and 1.43% [at 6.97 µM] in assay [9]. In addition, in [8], the cytotoxicity is 0.676% [at 6.97 µM].

For `N=c1ccn2c(n1)O[C@H]1[C@H](O)[C@@H](CO)O[C@H]12`, the Potency result in assay [1], in [2], in assay [4], in assay [6], in [7] and in assay [8] was “inactive” throughout. In assay [9], the Potency entry was “inactive”. In addition, the activity change, positive = activation in assay [5] was -6.33%.

For `COc1ccc(C(=O)c2ccc(OC)cc2O)c(O)c1`, the Potency entry in assay [1], in assay [2], in [4], in [6], in assay [8] and in assay [9] was “inactive” throughout. Moreover, the activity change, positive = activation in [5] is -2.18% (active). Besides, the Potency in assay [7] is 27.7 µM (active).

`CC(=O)[O][Al][O]C(C)=O`: the Potency result in [1], in [3], in assay [6], in assay [7], in [8] and in assay [9] was “inactive” throughout. For the same compound, in assay [5], the activity change, positive = activation was 1.12%.

Take `Nc1ccc(S(=O)(=O)Nc2ccccc2)cc1`: the Potency result in assay [1], in assay [2], in assay [6], in [7], in [8] and in assay [9] was “inactive” each time.

As to `CCNc1cc(O)ccc1C`, the Potency entry in assay [1], in assay [3], in [4], in assay [6], in assay [7] and in assay [8] was “inactive” each time. Also, the Potency entry in [9] was “inactive”. Besides, the activity change, positive = activation in assay [5] was -8.23%.

As to `OC(C#CCN1CCCC1)(c1ccccc1)c1ccccc1`, the Potency entry in [1], in assay [3], in [4], in assay [6], in assay [7] and in assay [8] was “inactive” each time. Also, the Potency result in assay [9] was “inactive”. Also, the activity change, positive = activation in [5] is -10.1% [at 42.5 µM].

In the case of `CNCCCCOc1ccccc1Cc1ccccc1`, the Potency result in assay [1], in assay [2] and in assay [8] was “inactive” in each case. For the same compound, the Potency in assay [7] was 23.9 µM (active).

On to `COc1cc2nc(N3CCN(C(=O)C4COc5ccccc5O4)CC3)nc(N)c2cc1OC` (configuration not stated), for which the Potency entry in assay [1], in [3], in assay [6], in assay [8] and in assay [9] was “inactive” in each case. Also, the Potency in [7] was 21.3 µM (active).

Regarding `O=C(O)c1nc(Cl)c(Cl)c(Cl)c1Cl`, the Potency entry in assay [1], in assay [2], in assay [4], in assay [6], in assay [8] and in assay [9] was “inactive” in each case. Further, the activity change, positive = activation in [5] was 0.56%.

`CC(C)Cc1ccc(C(C)C(=O)OCc2ccccn2)cc1` (configuration not stated): the Potency result in assay [1], in assay [2], in assay [3], in assay [6], in assay [8] and in assay [9] was “inactive” throughout.

With `Cc1ccc(N=Nc2c(O)c(C(=O)O)cc3ccccc23)c(S(=O)(=O)O)c1`, the Potency entry in assay [1], in assay [2], in [6], in assay [7], in [8] and in [9] was “inactive” in each case.

For `CCCCCCCCCCO[C@@H]1O[C@H](CO)[C@@H](O)[C@H](O)[C@H]1O`, the Potency entry in [1], in assay [2], in assay [3], in assay [6], in assay [8] and in assay [9] was “inactive” in each case.

For `CCCCCCCCCc1ccc(OCCOCCO)cc1`, the Potency result in [1] and in assay [8] was “inactive” throughout. For the same compound, the Potency in assay [3] is 37.6 µM (active); in [7], 1.15 µM (active).

Turning to `CCN(CC)CCOC(=O)C(c1ccccc1)C1CCCCC1` (configuration not stated), the Potency entry in assay [1], in assay [8] and in assay [9] was “inactive” throughout. For the same compound, the Potency in [3] is 49.2 µM (active).

On to `C[N+]1(C)CCC(OC(=O)C(O)(c2ccccc2)C2CCCC2)C1` (configuration not stated), for which the Potency entry in [1], in assay [3], in assay [6], in assay [7] and in [9] was “inactive” in each case.

On to `Nc1cccc([N+](=O)[O-])c1`, for which the Potency result in assay [1], in assay [3], in assay [4], in assay [6], in assay [7] and in assay [8] was “inactive” in each case. For the same compound, the Potency result in assay [9] was “inactive”. For the same compound, in assay [5], the activity change, positive = activation was -5.85%.

As to `CCOc1ccc(O)cc1`, the Potency result in assay [1], in assay [2], in [3], in assay [6], in assay [8] and in [9] was “inactive” in each case.

`CC(C)(CO)[N+](=O)[O-]`: the Potency entry in assay [1], in assay [3], in assay [6], in [7], in [8] and in assay [9] was “inactive” in each case.
